In PubChem BioAssay (NCATS):
Inconclusive results are not listed. A call without a number means that no potency is given here. Calls of active or inactive are those of the source. Calls follow the shape of the dose curve; as a rule, active = well fitted inhibition curve with a large enough effect; inconclusive = small, poorly fitted or top-dose-only effect; inactive = flat fitted curve, though single readings scatter.

test system: Zika virus NS2B-NS3 protease; experiment: Primary screen GU AMC qHTS for Zika virus inhibitors (AID 1347154); details: Zika NS2B-NS3 unlinked protease, AMC fluorogenic substrate; series mostly up to 54.1 µM; also: nearly all actives have a fitted effect of over 70% in size
Outline: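 Fluorogenic AMC-substrate cleavage by noncovalent NS2B-NS3 protease complex (25 nM, pH 8.0 Tris buffer with Tween 20) followed for 15 minutes at room temperature (~20% conversion). Percent inhibition from ex340/em450 signal change, fitted by 4-parameter Hill equation.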
Potency is read from the fitted curve at half-maximal effect.

| Structure (SMILES) | Potency |
| --- | --- |
| O=C1NC(=O)C(=Cc2ccc3c(c2)OC(F)(F)O3)S1 | inactive |
| O=C(O)C=Cc1ccc(O)c(O)c1 | inactive |
| COc1ccc(-c2cc(=O)c3c(O)cc(O)cc3o2)cc1O | inactive |
| C[C@@H]1CCN(C(=O)CC#N)C[C@H]1N(C)c1ncnc2[nH]ccc12 | inactive |
| CC(=O)O[C@]1(C(C)=O)CC[C@H]2[C@@H]3C=C(Cl)C4=CC(=O)[C@@H]5C[C@@H]5[C@]4(C)[C@H]3CC[C@@]21C | inactive |
| CC(C)(C)C(=O)Oc1ccc2c(c1)nc(NC(=O)c1cccc([N+](=O)[O-])c1)n2CCCO | inactive |
| CCOC(CN1C(=O)[C@](CC(=O)Nc2ccc(C)cc2)(NC(=O)Nc2ccc(C)cc2)c2ccccc21)OCC | inactive |
| COc1ccc(-c2coc3cc(O)cc(O)c3c2=O)cc1 | inactive |
| Cc1c[nH]c(C=C2C(=O)Nc3ccccc32)c1CCC(=O)O | inactive |
| COC[C@@H](c1ccc(C(F)(F)F)cc1)N1CCN(C2(C)CCN(C(=O)c3c(C)ncnc3C)CC2)C[C@H]1C | inactive |
| C=C1C(=O)OC2C=C(C)CCC=C(C)CCC12 (configuration not stated) | inactive |
| CC(=O)CCCCn1c(=O)c2c(ncn2C)n(C)c1=O | inactive |
| CC(C)NCC(O)COc1cccc2[nH]ccc12 (configuration not stated) | inactive |
| COC(=O)N[C@H](C(=O)N1CCC[C@@H]1c1ncc(-c2ccc(-c3ccc(-c4cnc([C@@H]5CCCN5C(=O)[C@@H](NC(=O)OC)C(C)C)[nH]4)cc3)cc2)[nH]1)C(C)C | 30.4 µM (active) |
| N[C@H](CSC(c1ccccc1)(c1ccccc1)c1ccccc1)C(=O)O | inactive |
| CCOC1OC(=O)C[C@H]1NC(=O)[C@@H]1CCCN1C(=O)[C@@H](NC(=O)c1ccc(N)c(Cl)c1)C(C)(C)C (some centres not stated) | inactive |
| CN(C)CCC=C1c2ccccc2COc2ccc(CC(=O)O)cc21 | inactive |
| CC(=O)Oc1cc2c(s1)CCN(C(C(=O)C1CC1)c1ccccc1F)C2 (configuration not stated) | inactive |
| CC(C)C(C)C=CC(C)C1CCC2C3=CC=C4CC(O)CCC4(C)C3CCC21C (configuration not stated) | inactive |
| CCc1ccc(OCc2ccccc2C(=O)Nc2ccc3nc(C)cc(N)c3c2)cc1 | inactive |
| CCC(CC)[C@H](NC(C)=O)[C@@H]1[C@H](O)[C@@H](C(=O)O)C[C@@H]1N=C(N)N | inactive |
| COCCCCC(=NOCCN)c1ccc(C(F)(F)F)cc1 | inactive |
| CC=CC(=O)N(CC)c1ccccc1C | inactive |
| CC#CCn1c(N2CCC[C@@H](N)C2)nc2c1c(=O)n(Cc1nc(C)c3ccccc3n1)c(=O)n2C | inactive |
| CON=C(C(=O)N[C@@H]1C(=O)N2C(C(=O)OCOC(=O)C(C)(C)C)=C(C=Cc3scnc3C)CS[C@H]12)c1csc(N)n1 | inactive |
| CO[C@H]1C(=O)[C@]2(C)[C@@H](OC)C[C@H]3OC[C@@]3(OC(C)=O)[C@H]2[C@H](OC(=O)c2ccccc2)[C@]2(O)C[C@H](OC(=O)[C@H](O)[C@@H](NC(=O)OC(C)(C)C)c3ccccc3)C(C)=C1C2(C)C | inactive |
| Cc1ccc(C(C)(O)c2nc3ccccc3s2)c(C)c1 (configuration not stated) | inactive |
